Inconclusive results are not listed. Activity calls are given as the source filed them. Calls come from the whole dose curve.
% is set by controls: 0 for no effect and ±100 for the full control effect; potency is the fitted concentration of half-maximal effect.

A short description of this test: qHTS assay to identify small molecule antagonists of the estrogen receptor alpha (ER-alpha) signaling pathway using the BG1 cell line (AID 743080).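 Note: BG1 cells stimulated with 17beta-estradiol alongside compound; nearly all actives have a fitted effect of over 25% in size.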 The settings on record: BG1Luc4E2 ERE-luciferase antagonist mode, luminescence; series mostly up to 70.3 µM; activity change, negative = inhibition: at the top concentration. From the text: National Center for Advancing Translational Sciences [NCATS]
NIH Chemical Genomics Center [NCGC]
U.S. Environmental Protection Agency [EPA]
National Institutes of Environmental Health Sciences [NIEHS]
National Toxicology Program [NTP]
U.S. Food and Drug Administration [FDA]
Estrogen receptor (ER), a nuclear hormone receptor, plays an important role in development, metabolic homeostasis and reproduction. Endocrine disrupting chemicals (EDCs) and their interactions with steroid hormone receptors like ER causes disruption of normal endocrine function. Therefore, it is important to understand the effect of environmental chemicals on the ER signaling pathway. To identify ER antagonists, BG1-Luc-4E2 cell line (provided by Dr. Michael Denison from University of California) has been used to screen the Tox21 10K compound library. BG1Luc4E2 cell line endogenously expresses full-length ER-alpha and is stably transfected with a plasmid containing four estrogen responsive elements (ERE) upstream of a luciferase reporter gene.
Tox21 Assay Protocol Summary:
BG1-Luc-4E2 cells were cultured in phenol red free assay medium containing 10% charcoal stripped FBS for 5 days before the assay was performed. The cells were dispensed at 4,000 cells/4 uL of assay medium per well into white wall/solid-bottom 1536-well plates using a Multidrop Combi (ThermoFisher Scientific, Waltham, MA) dispenser. The assay plates were incubated at a 37C and 5% CO2 for 24 h, and then 23 nL of compounds dissolved in DMSO, positive controls or DMSO only was transferred to the assay plate using a Pintool station (Kalypsys, San Diego, CA), followed by addition of 1 uL of 17beta-estradiol in assay medium using a Flying Reagent Dispenser (Aurora Discovery, San Diego, CA). After the plates were incubated at 37 C and 5% CO2 for 21.5 h, 1 uL of CellTiter-Fluor reagent (Promega, Madison, WI) of measuring cytotoxicity was added using Flying Reagent Dispenser (FRD) to each well. The assay plates were incubated at 37 C and 5% CO2 for additional 30 min and the fluorescence intensity was quantified by a ViewLux plate reader (PerkinElmer, Shelton, CT). For measuring luciferase reporter gene activity, 4 uL of ONE-Glo reagent (Promega) was added to each plate using an FRD and luminescence was quantified by a ViewLux plate reader after 30 min incubation at room temperature.
(In general: Quantitative high-throughput screening tests each substance at several concentrations.)
Turning to `O=C(O)c1c2ccccc2cc2ccccc12`, the “activity change, negative = inhibition” value is 0.178% (inactive).

Take `CC(COc1ccccc1)NC(C)C(O)c1ccc(O)cc1` (stereo not given): the “activity change, negative = inhibition” value was 3.29% [at 32.5 µM] (inactive).

As to `CCCCCCCCCCCC(=O)OCC`, the “activity change, negative = inhibition” value was -0.465% (inactive).

On to `Clc1cccc(C(c2ccc3nc[nH]c3c2)n2ccnc2)c1` (stereo not given), for which the Potency is 11.9 µM (active).

Regarding `CC(CCl)OC(C)CCl` (stereo not given), the “activity change, negative = inhibition” value was -8.15% (inactive).

Regarding `O=C(O)c1cccnc1Nc1cccc(C(F)(F)F)c1`, the “activity change, negative = inhibition” value is -0.0143% (inactive).

As to `OCC(O)c1ccccc1` (stereo not given), the “activity change, negative = inhibition” value is -4.52% (inactive).

For the compound `CC[C@H](NC(C)C)[C@H](O)c1ccc(O)c2[nH]c(=O)ccc12`, the “activity change, negative = inhibition” value is 19.3% (inactive).

Consider `CCCCCO`, for which the “activity change, negative = inhibition” value was -99.5% (inactive).

On to `Cc1ccc(NC=O)c(C)c1`, for which the “activity change, negative = inhibition” value was -5.54% (inactive).

As to `CCn1nc(Cc2ccccc2)cc1C1CCN(C[C@H]2C[C@H](N(C)[C@@H](C(=O)O)C(C)C)C[C@@H]2c2cccc(F)c2)CC1`, the “activity change, negative = inhibition” value was -7.57% (inactive).

With `CC1(C)C(=O)NC(=O)N1CO`, the “activity change, negative = inhibition” value was -3.79% (inactive).

With `OCCCO`, the “activity change, negative = inhibition” value was 5.09% [at 95 µM] (inactive).

As for `O=C(OCCOCCOCCOC(=O)c1ccccc1)c1ccccc1`, the “activity change, negative = inhibition” value is 3.66% (inactive).

On to `CC(C)=CCCC(C)C=O` (stereo not given), for which the “activity change, negative = inhibition” value is 18.5% (inactive).

Consider `CCCCOC(=O)C(C)Oc1ccc(Oc2ccc(C(F)(F)F)cn2)cc1` (stereo not given), for which the “activity change, negative = inhibition” value was -15.2% (inactive).

Turning to `CC(=O)c1ccc(Cl)c(Cl)c1Cl`, the “activity change, negative = inhibition” value is -0.609% (inactive).

Take `CCOC(OCC)OCC`: the “activity change, negative = inhibition” value was -2.34% (inactive).

In the case of `CC1(C)CC(O)CC(C)(C)N1[O]`, the “activity change, negative = inhibition” value was -2.03% (inactive).

As for `Oc1ccc(CCNCCCCCCNCCc2ccccc2)cc1O`, the “activity change, negative = inhibition” value is -0.181% (inactive).

Regarding `CNc1ccccc1`, the “activity change, negative = inhibition” value was 9.89% (inactive).

For `CCCCCCCCCCCCSC#N`, the “activity change, negative = inhibition” value was 11.2% (inactive).

As to `C=CC(=O)NC(C)(C)C`, the “activity change, negative = inhibition” value is 8.67% (inactive).

Regarding `CC(C)C/C=C(\C=O)c1ccccc1`, the “activity change, negative = inhibition” value is -4.48% (inactive).

Regarding `COC(=O)c1cc(Cl)ccc1[N+](=O)[O-]`, the “activity change, negative = inhibition” value is 3.45% (inactive).

`O=c1[nH][nH]c2ccccc12`: the “activity change, negative = inhibition” value was -11.6% [at 95 µM] (inactive).

Regarding `CC1=C(C)C(=O)C(C(CCCCCC(=O)O)c2ccccc2)=C(C)C1=O` (stereo not given), the “activity change, negative = inhibition” value is -12.6% (inactive).

Consider `CCCCCCCCCCCCCCCCCCCl`, for which the activity change, negative = inhibition is 0.197% [at 8.47 µM] (inactive).

For `CC(C)=CCC[C@H](C)CCO`, the “activity change, negative = inhibition” value was -7.44% (inactive).

In the case of `O=c1[nH]nc(-c2ccc([N+](=O)[O-])o2)o1`, the “activity change, negative = inhibition” value is -15.2% (inactive).

With `Nc1ccc(F)cc1F`, the “activity change, negative = inhibition” value is -0.227% [at 95 µM] (inactive).

Consider `Nc1cccc2c(=O)[nH][nH]c(=O)c12`, for which the “activity change, negative = inhibition” value was -16.2% [at 95 µM] (inactive).

For `CCC(CC)C(=O)O`, the “activity change, negative = inhibition” value is -3.6% (inactive).

Regarding `CC(C)CCCCCOC(=O)CS`, the “activity change, negative = inhibition” value is -0.095% (inactive).

Consider `CC(C)NC(=O)c1ccccc1N`, for which the “activity change, negative = inhibition” value was -0.384% (inactive).

Regarding `CCCCCCCCCCCCSCCOCCO`, the “activity change, negative = inhibition” value was -1.26% (inactive).

Take `CCCCCCCCS`: the “activity change, negative = inhibition” value was 3.1% [at 95 µM] (inactive).

With `CCCCCCOC(=O)c1ccccc1`, the “activity change, negative = inhibition” value was 9.59% (inactive).

As for `O=P(c1ccccc1)(c1ccccc1)c1ccccc1`, the “activity change, negative = inhibition” value was 2.43% (inactive).

Regarding `CCCC1CCOC(C)S1` (stereo not given), the “activity change, negative = inhibition” value was -9.03% (inactive).

These data come from PubChem BioAssay (Tox21).
